As usually defined, the inhibition is the relative decrease from the control value, in per cent.

Inhibition data for 64 compounds are collected here from PubChem BioAssay AID707 (Columbia University Molecular Screening Center, 2007).

Molecules are shown by their SMILES. Screen size: about 91,000 compounds; about 310 (0.34%) were called active. This excerpt belongs to a sample that is enriched for actives. Values without a mark were called inactive. No stated cut-off is given here; in the data, active means inhibition above about 80%; inactive means the rest.

Bifunctional epoxide hydrolase 2 (Homo sapiens), sequence (P34913 whole entry, looked up): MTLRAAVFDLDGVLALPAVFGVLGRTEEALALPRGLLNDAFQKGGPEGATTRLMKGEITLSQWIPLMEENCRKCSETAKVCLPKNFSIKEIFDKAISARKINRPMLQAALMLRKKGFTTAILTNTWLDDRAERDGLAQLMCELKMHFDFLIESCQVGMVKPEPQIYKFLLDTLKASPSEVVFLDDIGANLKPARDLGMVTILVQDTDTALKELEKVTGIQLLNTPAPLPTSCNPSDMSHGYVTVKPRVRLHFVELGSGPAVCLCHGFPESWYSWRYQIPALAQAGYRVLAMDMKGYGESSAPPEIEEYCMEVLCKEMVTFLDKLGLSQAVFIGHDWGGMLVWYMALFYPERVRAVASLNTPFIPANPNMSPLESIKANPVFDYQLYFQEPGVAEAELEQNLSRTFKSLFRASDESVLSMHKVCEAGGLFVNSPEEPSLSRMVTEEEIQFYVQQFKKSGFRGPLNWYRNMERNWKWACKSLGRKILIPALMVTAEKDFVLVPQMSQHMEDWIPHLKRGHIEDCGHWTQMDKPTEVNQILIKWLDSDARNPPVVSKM

This assay has as its target Bifunctional epoxide hydrolase 2 (Homo sapiens) (UniProt P34913). Put plainly: soluble epoxide hydrolase inhibitors, primary screen, biochemical, human sEH (AID 707). As to conditions: recombinant human sEH enzymatic activity assay; at 2 µM; hits give high values.
On to `Cc1ccccc1N/N=C/c1ccc(N2CCOCC2)cc1`, for which the inhibition is -9.2%.
In the case of `O=C(/C=C/c1ccc(Cl)cc1Cl)NCc1ccco1`, the inhibition was 19.3%.
Take `O=C(CCCN1C(=O)c2cccc3cccc(c23)C1=O)N1CCN(Cc2ccc3c(c2)OCO3)CC1`: the inhibition is 5.9%.
Next, `c1ccc2c(CSCc3nc4ccccc4[nH]3)cccc2c1`: 10.5%; `C=CCOC(=O)C1=C(C)NC(C)=C(C(=O)OCC=C)C1c1cccs1`: -5.1%.
Next, `CC1(C)CC(=O)C(C=NCCN2CCN(C(=S)Nc3cccc(Cl)c3)CC2)=C(O)C1`: 13.9%.
Next, `O=C(c1cccc(F)c1)N1CCN(c2ccc([N+](=O)[O-])c(N3CCCCC3)c2)CC1`: 6.5%; `Cc1cc(/C=C2/SC(=O)N(CC(=O)OC(C)C)C2=O)c(C)n1C`: -9.2%; `COc1ccc(C(=O)NCCc2ccc(S(N)(=O)=O)cc2)cc1OC`: 6.9%.
Turning to `O=C(CN1CCN(S(=O)(=O)c2ccc(Cl)s2)CC1)NCc1ccc(Cl)cc1`, the inhibition is -1.1%.
In the case of `N#C/C(=C(/O)Cc1cccc2ccccc12)c1nc2ccccc2s1`, the inhibition was -15.9%.
Regarding `O=C1c2ccccc2C(=O)c2c1cccc2N1CCN(CCO)CC1`, the inhibition was 5.4%.
For the compound `CNS(=O)(=O)c1cnccc1N1CCN(c2cccc(C)c2)CC1`, the inhibition is 13.4%.
Next, `CCOc1ccc(C(=O)NC2CCN(S(=O)(=O)CC)CC2)cc1`: -0.5%; `O=C(Cc1ccc2c(c1)CCCC2)Nc1ccccc1Cl`: 7.7%; `CC(=O)Nc1cccc(/C(C)=N/NC(=O)c2ccccc2Cl)c1`: 7.7%.
As for `Cc1cccc(NC(=O)Nc2cccc(Oc3c(F)c(F)c(F)c(F)c3F)c2)c1`, the inhibition was 80.6% (active).
Then `COCCCn1c(SCc2cccc(OC)c2)nc2cc(OC)c(OC)cc2c1=N`, with 7.8%; and `O=C(ON=C1CCN(S(=O)(=O)c2ccccc2)CC1)c1ccc(Cl)cc1`, with 2.3%.
Then `COc1cccc(NC(=O)Cc2ccc(C)cc2)c1`, with 1.6%; and `COc1ccc(CCNC(=O)c2ccc3c(c2)NC(=O)C(N2CCOCC2)S3)cc1OC` (centres undefined), with 100% (active).
`CN(C)c1ccc(NC(=S)N(CCc2ccccc2)C2CC(=O)N(c3c(Cl)cccc3Cl)C2=O)cc1` (centres undefined): the inhibition was 7.8%.
Next, `COc1ccc(NC(=O)Nc2ccc3nsnc3c2)cc1`: 75.6%; `CCN(CC)CCNc1ccc(Cl)cc1[N+](=O)[O-]`: 6.5%.
As to `O=C(/C=C/c1ccccc1)N/C(=C/c1ccccc1)C(=O)Nc1ccccc1O`, the inhibition is 2.8%.
Then `COC(=O)CN(C(=S)Nc1ccc(Cl)cc1)C1CC(=O)N(c2ccc(OC)cc2)C1=O` (centres undefined), with 12.2%.
Then `COc1ccc(C(=O)Nc2ccccc2C(=O)N/N=C/c2ccccc2OC)cc1`, with 4.7%; and `O=C(Cn1cncn1)N/N=C/c1c2ccccc2cc2ccccc12`, with 2%.
Then `Cc1ccc2nc(Nc3ccccc3O)nc(-c3ccccc3)c2c1`, with 0.8%; and `CCCCCC(=O)Nc1ccc2oc(-c3ccncc3)nc2c1`, with 84.3% (active).
`CCOc1ccc(Nc2nc(Cc3nnc(SCC(=O)NC4CCCC4)n3C)cs2)cc1`: the inhibition is 10.9%.
On to `CCNC(=S)Nc1cccc(Cl)c1C`, for which the inhibition was -0.5%.
Then `COc1ccccc1NC(=O)[C@H](COCc1ccccc1)NC(=O)OC(C)(C)C`, with -8.8%; and `CCOc1ccc(S(=O)(=O)Nc2nc3cc(OC)ccc3s2)cc1`, with -14.5%; and `C=CCn1c(-c2ccc(Cl)cc2)ccc(C#N)c1=O`, with -0.8%.
Next, `O=C1CCN(C(=O)Nc2ccccc2)N1`: 2.7%.
Regarding `Cc1ccc(C)c(NC(=O)C2Cc3ccccc3CN2C(=O)OCc2ccccc2)c1` (centres undefined), the inhibition is -5.4%.
On to `CCCCNC(=O)c1onc(CSc2cccc(OC)c2)c1C(=O)O`, for which the inhibition is -10.5%.
With `Cc1ccc(-c2nc3ccccc3[nH]2)cc1NC(=O)c1sc2ccccc2c1Cl`, the inhibition was 10.9%.
As to `O=[N+]([O-])c1ccc(NCCCN2CCOCC2)c(Cl)c1`, the inhibition is 19.3%.
Then `CCC(=O)OCc1c(C(F)(F)F)nn(C)c1Oc1cccc(C(F)(F)F)c1`, with 7.8%; and `CC(C)c1ccc(/C=C/C(=O)NNC(=O)c2cccnc2)cc1`, with -2.9%; and `COc1cc(C(=O)N2CCN(C/C=C/c3ccccc3)CC2)cc(OC)c1C`, with -12.7%.
As to `COC(=O)CNC(=O)c1ccccc1[N+](=O)[O-]`, the inhibition is -15.7%.
Then `CC1=NN(C(=O)Cc2ccc(C)cc2)C(O)(c2cccnc2)C1` (centres undefined), with 3.6%; and `CC(=O)c1cnc(SCCN2C(=O)c3ccccc3C2=O)nc1C`, with 8.1%; and `O=C(CNC(=O)Cc1ccccc1)NCC(=O)OCC(=O)c1ccccc1Cl`, with -0.5%.
Then `CCCC(=O)NC(Nc1ccccc1OC)C(Cl)(Cl)Cl` (centres undefined), with 6.5%.
Then `O=C(Nc1ccc(-n2ccnc2P(=O)(O)c2ccccc2)cc1)c1ccccc1Br`, with -9.1%; and `O=C(c1ccc(F)cc1)c1c[nH]c(C(=O)NCc2cccnc2)c1`, with -11.2%; and `COC(=O)c1ccc(C(=O)Nc2cc(Cl)ccc2Cl)cc1NC(=O)c1ccccc1C`, with -1.7%.
On to `O=C(CN1CCCCCC1)Nc1ccc(Br)cc1Br`, for which the inhibition was 9.4%.
As to `COc1ccc(C(=O)N2CCc3cc(OC)c(OC)cc3C2c2cccc([N+](=O)[O-])c2)cc1` (centres undefined), the inhibition was 0.6%.
Next, `COc1ccc(C(=S)Nc2ccccc2)cc1`: 4.8%.
For `CS(=O)(=O)N1CCN(c2ccc(C(=O)NC3C4CC5CC(C4)CC3C5)cc2[N+](=O)[O-])CC1` (centres undefined), the inhibition is -10.1%.
For `CCOC(=O)COc1cc(OCC(=O)OCC)c2c(=O)cc(-c3ccccc3)oc2c1`, the inhibition was -14.8%.
Next, `Clc1ccc(-c2cc(COc3ccccc3)no2)cc1Cl`: -1.1%.
For the compound `Cc1noc(C)c1S(=O)(=O)N(CC(=O)NCc1ccc(Cl)cc1)c1ccc2c(c1)OCO2`, the inhibition was 14.5%.
Then `Cn1c2ccccc2n2c(=O)c(=O)n(CC(=O)c3ccc(F)cc3)nc12`, with -2%; and `COc1cnc(SCc2ccc(Cl)c(Cl)c2)nc1Cl`, with -5.2%; and `CCCCNC(=O)CSc1nnc(-c2ccco2)n1C`, with -1.7%.
For the compound `CCOC(=O)Nc1ccc(S(=O)(=O)N(C)C(C)C)cc1`, the inhibition is 1.6%.
Consider `Cc1ccc(NC(=S)N/N=C2/CCCc3c(C)cc(C)cc32)cc1`, for which the inhibition was -9.1%.
Next, `Cc1cccc(N(C(=O)Cc2cccs2)C(C(=O)NC2CCCC2)c2ccsc2)c1` (centres undefined): 1.9%.
